Screening results as filed in PubChem.
Most compounds without a hit are left out; they make up all but 8.7% or so of the library.
JMJD2A Tudor: JMJD2A Tudor domain (human) inhibition; 4.4% of 390,000 active; AID 504339; Potency, µM (doses to about 114 µM), for the others: at the highest dose activity change, negative = inhibition, most hits filed as inhibitors; AlphaScreen JMJD2A-Tudor / H3K4me3 peptide binding; O75164; note: potency is the fitted concentration of half-maximal effect; % is set by controls: 0 for no effect and ±100 for the full control effect; nearly all actives have a fitted effect of over 50% in size
G9a inh-1: inhibitors of human histone lysine methyltransferase G9a. G9a H3K9 monomethylation, AlphaScreen, 2 h. Potency, µM (series often up to 102 µM), without a hit: at the top dose activity, negative = inhibition, hits mostly inhibitors. 8.8% of 350,000 active; note: potency is the fitted concentration of half-maximal effect; % is set by controls: 0 for no effect and ±100 for the full control effect; nearly all actives have a fitted effect of over 75% in size
Target sequence (Q96KQ7 913-1193 limits assumed): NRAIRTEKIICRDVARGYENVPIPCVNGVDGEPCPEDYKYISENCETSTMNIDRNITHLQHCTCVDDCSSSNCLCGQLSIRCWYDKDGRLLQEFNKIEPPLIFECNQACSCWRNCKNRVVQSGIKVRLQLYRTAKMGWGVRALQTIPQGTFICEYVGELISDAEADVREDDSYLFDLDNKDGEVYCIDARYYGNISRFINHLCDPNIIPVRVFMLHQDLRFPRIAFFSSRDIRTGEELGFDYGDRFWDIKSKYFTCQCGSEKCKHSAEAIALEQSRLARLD
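G9a (20 nM) was preincubated 15 min with compound, then reacted 2 h at room temperature with 500 nM biotin-H3K9 peptide and 20 µM SAM. Monomethyl-H3K9 detected by AlphaScreen using anti-H3K9me1 antibody.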
12-LOX inh: ALOX12 (human) lipoxygenase inhibition; 1.1% of 580,000 active; P18054; purified 12hLO, xylenol orange hydroperoxide absorbance; Potency, µM (doses to about 108 µM), inactives show top-dose activity change, negative = inhibition, usual class: inhibitors; note: potency is the fitted concentration of half-maximal effect; % is set by controls: 0 for no effect and ±100 for the full control effect
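Hydroperoxide product was detected by ferrous iron/xylenol orange as the 573 to 405 nm absorbance ratio. Arachidonic acid at 40 uM (final) was turned over for 30 min at room temperature by 150 nM human 12hLO, pH 7.0 Hepes buffer, after 15 min compound preincubation.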
HP1b chromo inh: HP1-beta chromodomain-methylated histone interaction inhibition; P83916; AlphaScreen HP1-beta / biotin-H3K9me3 peptide binding; Potency, µM (titrated, usually from 114 µM), for the others: at the highest dose activity change, negative = inhibition, hits mostly inhibitors; 0.56% of 390,000 active; AID 540317; note: potency is the fitted concentration of half-maximal effect; nearly all actives have a fitted effect of over 70% in size
Target sequence (P83916 whole entry, looked up): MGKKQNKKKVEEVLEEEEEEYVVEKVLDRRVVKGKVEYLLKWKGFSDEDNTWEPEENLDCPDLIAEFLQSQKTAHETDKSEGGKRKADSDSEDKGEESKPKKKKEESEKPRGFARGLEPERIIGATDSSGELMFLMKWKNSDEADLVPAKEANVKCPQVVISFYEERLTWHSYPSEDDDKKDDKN
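AlphaScreen: HP1-beta (50 nM) preformed 30 min with biotin-H3(1-18)K9me3 peptide (50 nM) in PBS pH 7.4, 0.01% Tween-20. Compound added for 30 min at RT, then streptavidin donor/nickel chelate acceptor beads (10 ug/mL) for 30 min.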
Sfp PPTase inh: blocks B. subtilis Sfp PPTase activity; Q9F4F7; Biochemical Sfp PPTase activity, qHTS; Potency, µM, inactives show largest response in the series, negative = inhibition, hits mostly inhibitors; 3.5% of 310,000 active;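 note: the enzyme is Sfp with the accession as filed and its product quenches rhodamine fluorescence; potency is the fitted concentration of half-maximal effect; 0% = enzyme reaction without inhibitor and -100% = no enzyme wells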
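Fluorescence-quenching assay: 15 nM Sfp-PPTase preincubated 15 min at room temperature with compound, then 5 uM rhodamine-CoA and 12.5 uM BHQ-2-labelled YbbR peptide added. Fluorescence (ex 525/em 598 nm) read at start and after 30 min; difference gives rate.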
BAZ2B block: blocks human BAZ2B | Q9UIF8 | AlphaScreen BAZ2B-H3K14Ac peptide displacement | 4.4% of 360,000 active | AID 504333 | Potency, µM (titrated, usually from 114 µM), inactives show top-dose activity change, negative = inhibition, most hits filed as inhibitors; note: potency is the fitted concentration of half-maximal effect; % is set by controls: 0 for no effect and ±100 for the full control effect; nearly all actives have a fitted effect of over 60% in size
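BAZ2B (50 nM) with biotin-H3(5-23)K14Ac peptide (50 nM) in PBS pH 7.4, 0.01% Tween-20, preformed 30 min, then compound 30 min at room temperature; top concentration 110uM. AlphaScreen streptavidin donor/nickel chelate acceptor beads (10 ug/mL final), 20 min dark, signal read.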
G9a inh-2: inhibits human G9a histone lysine methyltransferase, hit confirmation | shares compounds with JMJD2A Tudor | G9a H3K9 monomethylation, AlphaScreen, 2 h | Potency, µM, hits mostly inhibitors | 89% of 370 active; note: potency is the fitted concentration of half-maximal effect; nearly all actives have a fitted effect of over 65% in size
RGS4 confirm: confirmation of human RGS4 inhibitors. shares compounds with JMJD2A Tudor. RGS4 GAP activity, Transcreener GDP fluorescence polarization. Potency, µM, most hits filed as inhibitors. 80% of 25 active
Target sequence (P49798 whole entry, looked up): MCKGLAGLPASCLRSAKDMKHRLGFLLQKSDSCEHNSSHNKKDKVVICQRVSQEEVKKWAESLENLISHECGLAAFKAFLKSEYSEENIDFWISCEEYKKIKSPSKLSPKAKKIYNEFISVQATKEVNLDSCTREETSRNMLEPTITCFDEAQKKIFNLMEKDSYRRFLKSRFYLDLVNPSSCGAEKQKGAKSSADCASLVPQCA
* = called active by the depositor; ? = inconclusive; / = no result shown; [ ] = another dose, or the depositor's remark. Calls come from the whole dose curve; as a rule, active = well fitted curve in the direction sought with a large enough effect; inconclusive = small, poorly fitted or top-dose-only effect, or another doubt; inactive = no such curve, though single readings can be large; an effect the other way counts as inactive or inconclusive.

SMILES	JMJD2A Tudor	G9a inh-1	12-LOX inh	HP1b chromo inh	Sfp PPTase inh	BAZ2B block	G9a inh-2	others
O=C(Nc1ccc(N2CCCC2)cc1)c1cccc(F)c1	50.1µM*	?	-7.6%	?	-25.8%	?	1.59*
O=C(Nc1ccc(N2CCCC2)cc1)c1ccccc1F	?	1.78µM*	-12.6%	-6.8%	?	?	2.83*
Cc1ccc(S(=O)(=O)Nc2cccc(NC(=O)CN3CCCCC3)c2)cc1	?	?	?	?	-7.8%	?	2.83*
CCN(CC)C(=O)CC1COc2ccc(C(=O)NCCOC)cc2N1C (stereo not drawn)	/	/	40.6%	/	/	/	/
COc1ccccc1-c1ccccc1CN1CCC(C)(NC(C)=O)C1 (stereo not drawn)	/	/	2.3%[176 µM]	/	/	/	/
Cc1cc(C)cc(C(=O)NC(CC(N)=O)c2ccc(NCCN3CCOCC3)c([N+](=O)[O-])c2)c1 (stereo not drawn)	-20.3%	?	0.6%	18.7%	14.6%	-7.7%	/
O=C(Nc1ccc(N2CCCC2)cc1)c1cccc(-c2cc3ccccc3oc2=O)c1	28.2µM*	1.58µM*	11.2µM*	8.91µM*	15.8µM*	?	1.12*
Oc1ccc(NCc2ccc(OCc3ccccc3)cc2)cc1	56.2µM*	7.94µM*	271.1%	?	56.2µM*	39.8µM*	1.26*
CN1CCN(c2nc3c(c(=O)[nH]2)CCN(Cc2cccc(Cl)c2)CC3)CC1	/	/	24.2%	/	/	/	/
COc1cccc(CNc2ccc(N3CCCCC3)cc2)c1OC	35.5µM*	?	-40.0%	39.8µM*	2.82µM*	14.1µM*	0.893*
CCOc1ccc(CNc2ccc(N3CCCC3)cc2)cc1	63.1µM*	?	?	-30.0%	?	17.8µM*	0.893*
COCCc1noc([C@@H]2CN(Cc3ccc(C(C)C)cc3)C[C@H]2CO)n1	/	/	36.2%	/	/	/	/
O=C(Nc1ccc(Cl)cc1C(F)(F)F)C(c1ccccc1)c1ccccc1	/	/	-7.5%	/	/	/	/
CN(C)CCCNC(=O)C[C@H]1C[C@H](C(=O)N2CCOCC2)[C@@]2(CCC3CCCC3)c3[nH]c4cc(-c5ccco5)ccc4c3CCN2C1=O	?	/	?	-3.8%	/	/	/
COc1ccc(N2CCC(CNC(=O)Nc3ccccc3)C2)cc1 (stereo not drawn)	17.8µM*	?	?	44.7µM*	-10.3%	50.1µM*	1*
CCCNC(=O)c1ccc2c(=O)n3c(-c4ccc(C)cc4)csc3nc2c1	22.4µM*	?	11.2µM*	-25.2%	?	7.08µM*	0.564*
OC(COc1ccc2c(c1)OCO2)CN1CCCC1 (stereo not drawn)	-21.4%	4.5%	-5.9%	17.7%	19.0%	-11.2%	/
CC(=O)/C(CN1CCCCC1)=N\O	-7.6%	-5.7%[59 µM]	0.3%	20.4%	-10.4%	7.9%	/
S=c1[nH]nc(-c2cc(-c3ccccc3)n[nH]2)n1/N=C/c1ccc(Cl)cc1	-31.0%	?	-112.7%	24.9%	-4.7%	-20.5%	/
CC(=O)c1ccc(S(=O)(=O)N2CCCC(N(C)CCc3ccccn3)C2)cc1 (stereo not drawn)	12.1%	?	-10.6%	29.2%	5.7%	-19.9%	?
Cc1ccc(N(Cc2cc(=O)[nH]c3ccccc23)C(=O)c2ccco2)cc1	28.6%	?	?	13.1%	-4.9%	?	22.4*
CC(/C=C/C(=O)c1ccc(C)cc1)=C\c1ccccc1	36.6%	9.1%[59 µM]	?	108.5%	?	29.7%	/
CCN1CCN(c2ccc(NC(=O)c3cc4ccccc4cc3OC)cc2C)CC1	-32.2%	?	105.4%	18.0%	/	-37.5%	3.17*
COc1cccc(CC(=O)NCCn2ccn3nc(-c4ccc(C)cc4C)cc3c2=O)c1	/	/	12.9%	/	/	/	/
CCN(CC)c1ccc(NC(=O)COC(=O)C2CCN(c3ccc(C(F)(F)F)cn3)CC2)cc1	15.8µM*	1.58µM*	?	?	/	?	2.83*
SMILES	JMJD2A Tudor	G9a inh-1	12-LOX inh	HP1b chromo inh	Sfp PPTase inh	BAZ2B block	G9a inh-2	others
CN(C)c1ccc(NC(=O)c2ccc([N+](=O)[O-])cc2Cl)cc1	-12.8%	2µM*	-6.4%	-1.9%	10.4%	-18.8%	6.31*
CC(C)c1ccc(CNc2ccc(N3CCOCC3)cc2)cc1	39.8µM*	?	-25.4%	11.2µM*	44.7µM*	12.6µM*	10*
Cn1nc(C(=O)Nc2nc(-c3ccccn3)cs2)c2ccccc2c1=O	22.4µM*	4.47µM*	-7.2%	?	/	17.8µM*	/	RGS4 confirm=10.6*
CN(C)c1ccc(NC(=O)Nc2cccc3ccccc23)cc1	-14.7%[11.4 µM]	2.82µM*	-17.5%	-14.0%	-6.7%	?	1.12*
CCOc1nc(NCCc2ccc(OC)c(OC)c2)nc(N2CCN(c3ccc(OC)cc3)CC2)n1	2.1%	?	-6.6%	35.1%	17.7%	-23.9%	2*
Cc1ccc(C(=O)N2CCCCCCNC(=O)[C@@H]3C[C@@H](c4nc(Cc5ccccc5)no4)C[C@@H]32)s1	/	/	18.0%	/	/	/	/
Cc1c(Cl)cccc1NC(=O)CCC(=O)NNC(=O)C1CCCCC1	/	/	-26.1%	/	/	/	/
S=C(NCc1ccccc1)N/N=C/c1ccc(OCCOc2ccc(Br)cc2)cc1	/	/	-10.6%	/	/	/	/
COc1ccc(CN2CCc3ccccc3C2)cc1Br	28.2µM*	2.24µM*	0.0%	-26.6%	79.4µM*	50.1µM*	11.2*
COc1cccc2cc(C(=O)N(C)CCOc3cccc(Cl)c3)c(=O)oc12	/	/	0.6%	/	/	/	/
COc1ccc(N2CC(NC(=O)Nc3nc4c(C)cccc4s3)CC2=O)cc1 (stereo not drawn)	/	/	-5.2%	/	/	/	/
CCOC(=O)CNC(=O)CSc1nnc(-c2ccccc2)n1Cc1ccco1	44.7µM*	?	-17.2%	50.0%	12.6µM*	-31.5%	4.48*
Cc1nnc(N2C(=O)C(=O)/C(=C(\O)c3ccc4c(c3)CC(C)O4)C2c2ccccc2)s1 (stereo not drawn)	-28.8%	6.9%	4.6%	12.1%[57 µM]	3.5%	-25.9%	/
NS(=O)(=O)c1ccc(CNC(=O)/C=C/c2ccccc2[N+](=O)[O-])cc1	-14.5%	?	-2.1%	15.7%	8.2%	0.6%	/
COc1ccc(Cc2nnc(SCC(=O)NC3CCCCC3)n2C)cc1	-3.4%	?	?	28.7%	-0.3%	-0.5%	10*
CN(CC(=O)Nc1ccc(N2CCOCC2)cc1)Cc1c(O)ccc2ccccc12	56.2µM*	0.501µM*	?	-1.4%	?	?	0.252*
Cc1cnc2c(S(=O)(=O)N3CCNCC3)cccc2c1	/	/	19.7%	/	/	/	/
COC[C@@H]1CNC[C@H]1c1nc(C)no1	/	/	23.9%	/	/	/	/
